Compound activity (PubChem)
PglD DTNB = inhibitors of Campylobacter jejuni PglD acetyltransferase | AID 602405 | inhibition, % at 12.5 µM | purified PglD enzyme, DTNB colorimetric CoA detection | 0.098% of 360,000 active; in the data active = inhibition above about 16%, passing the limit was not always enough
dFosB activator = enhances mouse delta FosB homodimer DNA binding | activation, % at 25 µM | purified delta FosB, TAMRA-CDK5 oligo fluorescence polarization; percent of positive-control signal above neutral wells | 0.99% of 340,000 active | P13346;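 active = mean activation above about 17%, with every replicate also reaching it, limit read from the data, passing the limit was not always enough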
Target sequence (P13346 whole entry, looked up): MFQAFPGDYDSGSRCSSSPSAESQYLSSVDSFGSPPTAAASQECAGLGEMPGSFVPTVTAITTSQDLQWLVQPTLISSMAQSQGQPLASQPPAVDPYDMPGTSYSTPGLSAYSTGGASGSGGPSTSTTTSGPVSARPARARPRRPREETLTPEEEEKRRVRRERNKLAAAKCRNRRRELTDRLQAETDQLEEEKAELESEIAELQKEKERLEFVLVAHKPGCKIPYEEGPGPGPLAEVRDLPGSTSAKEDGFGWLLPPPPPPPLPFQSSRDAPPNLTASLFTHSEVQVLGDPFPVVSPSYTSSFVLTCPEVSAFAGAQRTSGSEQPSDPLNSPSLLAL
CDK5 p35 inh = inhibitors of human CDK5/p35 kinase | 0.01% of 330,000 active | inhibition, % at 10 µM | Q00535+Q15078 | Recombinant CDK5/p35, ADP-Glo luminescence, 60 min;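 active = highest replicate inhibition of at least 50% and at least 75% of replicates reaching 50%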;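 note: plate controls were DMSO neutral control for no effect and GW8510 at 10 µM for full effect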
SIRT5 block = sirtuin-5 (human) deacylase inhibition; Q9NXA8; Purified SirT5, succinyl-peptide AMC, trypsin-coupled fluorescence; inhibition, % at 15 µM; 1.1% of 330,000 active; AID 652115; in the data active = inhibition above about 15%
FGF22 binding = binders of recombinant human FGF22 by thermal shift; Q9HCT0; SYPRO orange fluorescence; percent of sucrose octasulfate shift, DMSO zero; activity (Tm shift, normalised), % at 9.99 µM; 1.5% of 340,000 active; AID 651658;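 active = mean Tm shift, scaled 0 neutral to 100 positive control, at about 1.3% or above, every replicate too, limit read from the data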
Target sequence (Q9HCT0 whole entry, looked up): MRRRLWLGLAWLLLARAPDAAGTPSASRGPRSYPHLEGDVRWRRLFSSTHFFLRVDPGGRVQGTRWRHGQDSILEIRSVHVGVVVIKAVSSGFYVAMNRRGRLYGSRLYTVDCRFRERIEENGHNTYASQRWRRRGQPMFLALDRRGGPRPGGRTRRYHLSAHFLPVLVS
PvdQ inh = blocks Pseudomonas aeruginosa PvdQ acylase activity; purified PvdQ acylase, fluorescence plate reader; inhibition, % at 10 µM; 0.063% of 340,000 active; AID 488965; in the data active = inhibition above about 30%, passing the limit was not always enough;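 note: 0% = vehicle neutral wells and 100% = reference inhibitor wells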
Starred values were filed as active, the others as inactive; x = no result shown; ! = not confirmed by another sample. Shown are actives, neighbours in structure and some others; about 2.8% of the full set was active somewhere.

SMILES | PglD DTNB | dFosB activator | CDK5 p35 inh | SIRT5 block | FGF22 binding | PvdQ inh
NC(=O)c1cc(NC(=O)c2cc(Br)c(Br)s2)cc(C(N)=O)c1 | x | 5 | -1 | -2 | 43* | -1
COc1ccc(NC(=O)NNc2cc(N3CCOCC3)nc(N3CCOCC3)n2)cc1 | x | -4 | 1 | -1 | 0 | 3
CC(C)NC(=O)N(C)C[C@H]1Oc2ccc(NC(=O)Cc3ccccc3)cc2C(=O)N([C@H](C)CO)C[C@@H]1C | -1 | -6 | -6 | 20*! | 0 | -3
COc1ccc(NC(=O)Nc2ccc3c(c2)CC(=O)N([C@@H](C)CO)C[C@H](C)[C@H](CN(C)C(=O)NC(C)C)O3)cc1 | 0 | x | x | -4 | x | x
COc1cccc(CN(C)C(=O)c2ccc(S(=O)(=O)Nc3cccc(C)c3C)cc2)c1OC | 10 | x | x | 17* | 0 | x
COc1cccc(C#Cc2ccc3c(c2)O[C@@H](CN(C)C)[C@H](C)CN([C@H](C)CO)S3(=O)=O)c1 | -1 | x | x | 0 | 0 | x
C[C@@H]1CCCCO[C@H](CN(C)Cc2ccc(C(=O)O)cc2)[C@@H](C)CN([C@@H](C)CO)C(=O)c2cc(NS(=O)(=O)c3cccs3)ccc2O1 | -2 | x | x | -3 | 0 | x
COc1ccc(S(=O)(=O)N(C)CC(=O)Nc2ccc(C)cc2)cc1OC | x | -11 | 1 | 3 | 43* | 7
O=C(Cc1ccccn1)NCC[C@@H]1CC[C@@H](NC(=O)Nc2ccc(Cl)cc2)[C@H](CO)O1 | 11 | x | x | 1 | 0 | x
CC(C)=CCN1CCN(Cc2nc(-c3ccc(F)cc3)cs2)CC1CCO (configuration not stated) | -2 | -11 | 0 | -6 | 0 | 3
COCC1=C([C@H](O)c2ccccc2)[C@H](CO)n2c(=O)n(-c3ccccc3)c(=O)n2C1 | x | x | x | -4 | 0 | x
Cc1cc(C=O)c(C)n1-c1cccc(C(=O)O)c1 | x | -6 | 0 | 4 | 0 | -11
COc1ccc(NC(=O)Nc2ccc3c(c2)C(=O)N([C@@H](C)CO)C[C@H](C)[C@@H](CN(C)S(=O)(=O)c2ccc(F)cc2)OCCCC[C@@H](C)O3)cc1 | -3 | x | x | 8 | -1 | x
CC(C)CC#Cc1ccc([C@@H]2[C@H]3CN(C(=O)Nc4cc(F)ccc4F)CC(=O)N3[C@H]2CO)cc1 | x | x | x | 17* | 0 | x
Cc1cccc(S(=O)(=O)N(C)C[C@@H]2OCc3ccccc3-c3c(n(C)c4ccccc34)C(=O)N([C@H](C)CO)C[C@@H]2C)c1 | 3 | x | x | 20* | 0 | x
N/C(=N\OC(=O)CCCOc1ccccc1)c1ccc([N+](=O)[O-])cc1 | x | 0 | 0 | 0 | 43* | -16
O=C(NCCO)C(=O)c1c(-c2ccc(Cl)cc2)cc2ccccn12 | x | -2 | 0 | -2 | 44* | -8
COCCNC(=O)C[C@@H]1C[C@@H]2c3cc(NC(=O)Nc4ccccc4F)ccc3O[C@@H]2[C@H](CO)O1 | 0 | x | x | x | 0 | x
CCOC(=O)N1CCN(C(=O)C2CCN(S(=O)(=O)c3cc(OC)ccc3OC)CC2)CC1 | x | -2 | 0 | 8 | 43* | -15
O=C(O)c1cccc(-n2cccc2/C=C2/NC(=O)N(c3ccc(Cl)cc3)C2=O)c1 | x | -8 | 3 | 44* | x | -3
COc1cc(/C=C2\SC(=Nc3ccc(Cl)c(C(=O)O)c3)NC2=O)c(Br)c(Br)c1O | 2 | -20 | -4 | 26* | 0 | 4
O=C(NCc1nc2ccccc2[nH]1)C1=C[C@H](c2ccc(Br)cc2)C[C@H](OCCCCO)O1 | 2 | x | x | -1 | 0 | x
C[C@@H]1CCCCO[C@H](CN(C)C(=O)Nc2ccc(C(F)(F)F)cc2)[C@H](C)CN([C@H](C)CO)C(=O)c2cc(N(C)C)ccc2O1 | -2 | x | x | 1 | 0 | x
CCCCCCN1C[C@H](O)[C@@H](n2cc(C3CC3)nn2)C[C@@H]1c1ccc(C)cc1 | 0 | x | x | x | 44* | x
CCCCN(C)CC(O)Cn1cc(/C=C/C(=O)c2ccc(C)cc2)c2ccccc21 (configuration not stated) | -4 | 26* | 1 | 7 | 0 | -5
SMILES | PglD DTNB | dFosB activator | CDK5 p35 inh | SIRT5 block | FGF22 binding | PvdQ inh
COc1ccc(S(=O)(=O)N2CCCOC2CNC(=O)C(=O)NCc2ccco2)cc1C (configuration not stated) | 2 | -1 | 1 | -3 | 44* | -1
COc1cccc(NC(=O)N(C)C[C@H]2Oc3ncc(C4=CCCCC4)cc3C(=O)N([C@H](C)CO)C[C@@H]2C)c1 | -1 | x | x | 20* | -1 | x
CCCNC(=O)N[C@@H]1C=C[C@H](CC(=O)NC2CCCCC2)O[C@@H]1CO | 3 | x | x | -1 | 0 | x
CCOC(=O)C1(CCc2ccccc2)CCN(C(=O)CCc2cnn(C)c2)CC1 | x | 5 | -2 | 1 | 44* | 3
CC(C)OC(=O)C1C(=O)CC(C)(O)C(C(=O)OC(C)C)C1c1cccc([N+](=O)[O-])c1 (configuration not stated) | x | -3 | 1 | -1 | 0 | -8
Cc1cc(C)c[n+](-c2nc3ccccc3nc2[N-]S(=O)(=O)c2ccc(Br)s2)c1 | 0 | -9 | -1 | 2 | 44* | 1
CC(C)CC#Cc1ccc2c(c1)O[C@H](CN(C)S(=O)(=O)c1ccc(F)cc1)[C@@H](C)CN([C@H](C)CO)S2(=O)=O | 0 | x | x | 8 | 0 | x
C[C@@H]1CCCCO[C@@H](CN(C)Cc2ccc(C(F)(F)F)cc2)[C@@H](C)CN([C@H](C)CO)C(=O)c2cc(NS(=O)(=O)c3cccs3)ccc2O1 | 1 | x | x | 2 | -1 | x
Cc1ccc(C)c(NC(=O)Cn2nc([N+](=O)[O-])c(Br)c2C)c1 | -4 | 9 | 0 | 33* | 0 | -8
CC=Cc1ccc2n(c1=O)C[C@@H]1[C@@H](CO)[C@H](C(=O)NCC)N(CCC(F)(F)F)[C@H]21 (mixture of isomers) | -1 | x | x | 1 | 0 | x
O=[N+]([O-])c1ccc(Sc2ccccc2Cl)nc1 | -8 | -1 | -1 | x | x | 65*
N/C(=N\N=C\c1ccc(O)cc1)c1nonc1N | x | -4 | 6 | 3 | 44* | -10
CN1c2ccc(-c3ccccc3)cc2[C@@H]2[C@@H](CCN2C(=O)Cc2cccnc2)[C@@H]1CO | -4 | x | x | 3 | 0 | x
N#Cc1cccc(C#N)c1N1CCC(C#N)CC1 | x | 1 | 0 | 24* | 42 | -6
CCOC(=O)c1c(NC(=O)Cn2c(C)nc3ccccc32)sc2c1CCC2 | 0 | -6 | 1 | x | x | -7
Cc1ccccc1NC(=S)NC12CN3CN(CN(C3)C1)C2 | x | -5 | -2 | -2 | 44* | -19
CC(C)N(C(=O)COC(=O)[C@H](C)NC(N)=O)c1ccccc1 | x | -5 | 1 | 1 | 43* | 10
N=c1n(CC(=O)c2ccc(Br)cc2)c2ccccc2n1Cc1ccccc1 | 4 | 35* | 0 | x | 0 | -12
CN(CCc1ccccn1)C(=O)CC1C(=O)NCCN1Cc1ccc(-c2ccccc2)cc1 (configuration not stated) | x | -7 | 0 | 0 | 44* | -23
CN(C)c1ccc(C(=S)N2CCCCC2)cc1 | 1 | 1 | 0 | 2 | 43* | 1
COC(=O)C[C@@H]1CC[C@H]2[C@H](COc3ccc(NC(=O)c4ccccc4OC)cc3C(=O)N2C)O1 | -1 | x | x | x | 0 | x
